Laboratory results as given in the supplement of paper PMC7335073.
The full ranking holds about 4,100 sequences; the median of “relative CpG methylation activity (normalised to average over all NNNCGNNN flanks)” is about 0.94, and the highest 2% start at about 1.9. This excerpt belongs to a sample that is enriched for the highest values.

Each sequence was assayed against DNMT3B catalytic domain (mouse) (UniProt O88509) (assay: relative CpG methylation activity (normalised to average over all NNNCGNNN flanks) (relative (1 = mean)); higher = more methylation of the central CpG). Settings: system: in vitro, murine catalytic domain; CpG state: hemimethylated substrate pool; residues: 558-859.
Sequence of DNMT3B catalytic domain (mouse) (O88509 558-859): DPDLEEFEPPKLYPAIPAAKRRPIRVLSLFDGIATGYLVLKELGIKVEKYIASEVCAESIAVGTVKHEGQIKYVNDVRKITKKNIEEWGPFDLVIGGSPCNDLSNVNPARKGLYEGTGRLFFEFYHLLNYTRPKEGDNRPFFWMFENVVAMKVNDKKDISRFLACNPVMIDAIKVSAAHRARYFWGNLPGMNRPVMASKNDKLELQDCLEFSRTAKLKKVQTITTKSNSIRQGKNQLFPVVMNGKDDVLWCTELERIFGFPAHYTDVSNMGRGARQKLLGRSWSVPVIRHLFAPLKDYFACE
Protocol: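 Deep enzymology: a pool of dsDNA substrates with a central CpG flanked by 10 random nucleotides on each side was methylated by the murine DNMT3A or DNMT3B catalytic domain (0.8 mM SAM, 37 °C, 60 min). Methylation was then read out by hairpin ligation, bisulfite conversion and NGS. Values are the average methylation of each NNNCGNNN context (±3 flanks; the outer flanks are random and averaged over), normalised to the overall mean, so 1 = average activity.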

**Q.** How did the “relative CpG methylation activity” value turn out when CCCCGGCC was run?
**A.** 1.77

**Q.** For CATCGAAC, which “relative CpG methylation activity” value is on record?
**A.** 1.6

**Q.** TTACGCCG was tested. Which “relative CpG methylation activity” value did it give?
**A.** 1.59

**Q.** How did the “relative CpG methylation activity” value turn out when CTTCGAGA was run?
**A.** 1.95

**Q.** How did the “relative CpG methylation activity” value turn out when ACACGGCC was run?
**A.** 1.94

**Q.** With TTACGGGC as the sequence, how does the “relative CpG methylation activity” value read?
**A.** 2.03

**Q.** How did the “relative CpG methylation activity” value turn out when TTACGAGA was run?
**A.** 1.84

**Q.** Which “relative CpG methylation activity” value does the source give for TTACGGCG here?
**A.** 2.25

**Q.** How did the “relative CpG methylation activity” value turn out when AGGCGTGC was run?
**A.** 0.175

**Q.** ACTCGGCT was tested. Which “relative CpG methylation activity” value did it give?
**A.** 1.95

**Q.** With TCCCGAGG as the sequence, how does the “relative CpG methylation activity” value read?
**A.** 1.3

**Q.** GTTCGATC was tested. Which “relative CpG methylation activity” value did it give?
**A.** 1.3

**Q.** Which “relative CpG methylation activity” value does the source give for ACCCGGAT here?
**A.** 0.954

**Q.** Which “relative CpG methylation activity” value does the source give for TTACGAAT here?
**A.** 1.76

**Q.** For GCTCGGGA, which “relative CpG methylation activity” value is on record?
**A.** 1.17

**Q.** How did the “relative CpG methylation activity” value turn out when TTACGATT was run?
**A.** 2.01

**Q.** With GGCCGGGT as the sequence, how does the “relative CpG methylation activity” value read?
**A.** 0.602

**Q.** Which “relative CpG methylation activity” value does the source give for TTACGTCC here?
**A.** 1.93

**Q.** CACCGGGT was tested. Which “relative CpG methylation activity” value did it give?
**A.** 1.06

**Q.** Which “relative CpG methylation activity” value does the source give for ACGCGCGA here?
**A.** 0.411

**Q.** CCTCGGCC was tested. Which “relative CpG methylation activity” value did it give?
**A.** 1.66

**Q.** How did the “relative CpG methylation activity” value turn out when TTCCGAGT was run?
**A.** 1.83

**Q.** How did the “relative CpG methylation activity” value turn out when AAACGGCT was run?
**A.** 1.82

**Q.** For AGACGGCC, which “relative CpG methylation activity” value is on record?
**A.** 1.71

**Q.** Which “relative CpG methylation activity” value does the source give for ATACGGGT here?
**A.** 1.73

**Q.** How did the “relative CpG methylation activity” value turn out when GTTCGGTC was run?
**A.** 1.15

**Q.** How did the “relative CpG methylation activity” value turn out when GCACGAGC was run?
**A.** 1.79

**Q.** For GTTCGGAC, which “relative CpG methylation activity” value is on record?
**A.** 1.37

**Q.** How did the “relative CpG methylation activity” value turn out when ATACGATG was run?
**A.** 1.63

**Q.** For GTACGCTC, which “relative CpG methylation activity” value is on record?
**A.** 1.53

**Q.** Which “relative CpG methylation activity” value does the source give for GACCGGGT here?
**A.** 1.03

**Q.** Which “relative CpG methylation activity” value does the source give for TTACGGTT here?
**A.** 1.85

**Q.** Which “relative CpG methylation activity” value does the source give for TTCCGGTA here?
**A.** 1.33

**Q.** With CAACGGGA as the sequence, how does the “relative CpG methylation activity” value read?
**A.** 1.82

**Q.** With TTACGAAA as the sequence, how does the “relative CpG methylation activity” value read?
**A.** 1.78

**Q.** For CCGCGGTC, which “relative CpG methylation activity” value is on record?
**A.** 1.43

**Q.** How did the “relative CpG methylation activity” value turn out when CTACGATT was run?
**A.** 1.83

**Q.** Which “relative CpG methylation activity” value does the source give for GTTCGGGC here?
**A.** 1.53

**Q.** TATCGCAG was tested. Which “relative CpG methylation activity” value did it give?
**A.** 0.473

**Q.** CCCCGAGA was tested. Which “relative CpG methylation activity” value did it give?
**A.** 1.68

**Q.** For TCACGATA, which “relative CpG methylation activity” value is on record?
**A.** 1.76

**Q.** How did the “relative CpG methylation activity” value turn out when GATCGCTG was run?
**A.** 0.405

**Q.** Which “relative CpG methylation activity” value does the source give for CAACGTCA here?
**A.** 1.15

**Q.** Which “relative CpG methylation activity” value does the source give for AGTCGTCG here?
**A.** 0.57

**Q.** How did the “relative CpG methylation activity” value turn out when TTACGGGG was run?
**A.** 2

**Q.** How did the “relative CpG methylation activity” value turn out when TTGCGGCC was run?
**A.** 1.43

**Q.** ATACGGAC was tested. Which “relative CpG methylation activity” value did it give?
**A.** 1.59

**Q.** How did the “relative CpG methylation activity” value turn out when ATCCGGTT was run?
**A.** 1.46

**Q.** TCCCGAGC was tested. Which “relative CpG methylation activity” value did it give?
**A.** 2.01

**Q.** How did the “relative CpG methylation activity” value turn out when GTACGGCA was run?
**A.** 1.9

**Q.** With CTACGACG as the sequence, how does the “relative CpG methylation activity” value read?
**A.** 1.81

**Q.** TAGCGCCC was tested. Which “relative CpG methylation activity” value did it give?
**A.** 0.741

**Q.** Which “relative CpG methylation activity” value does the source give for ATTCGCGC here?
**A.** 0.947

**Q.** For TCCCGGGG, which “relative CpG methylation activity” value is on record?
**A.** 1.21

**Q.** CCACGATC was tested. Which “relative CpG methylation activity” value did it give?
**A.** 1.74

**Q.** How did the “relative CpG methylation activity” value turn out when TTACGGTC was run?
**A.** 2.02

**Q.** ATACGGTC was tested. Which “relative CpG methylation activity” value did it give?
**A.** 1.68

**Q.** With GAACGGCC as the sequence, how does the “relative CpG methylation activity” value read?
**A.** 1.81

**Q.** GACCGCAA was tested. Which “relative CpG methylation activity” value did it give?
**A.** 0.281

**Q.** For CTACGGCC, which “relative CpG methylation activity” value is on record?
**A.** 1.96

**Q.** Which “relative CpG methylation activity” value does the source give for GATCGATC here?
**A.** 1.48

**Q.** For ATACGAGT, which “relative CpG methylation activity” value is on record?
**A.** 1.92

**Q.** How did the “relative CpG methylation activity” value turn out when GACCGTCT was run?
**A.** 0.495

**Q.** With AAGCGCCG as the sequence, how does the “relative CpG methylation activity” value read?
**A.** 0.713

**Q.** CGACGGCC was tested. Which “relative CpG methylation activity” value did it give?
**A.** 1.46
